For 8 compounds, growth results are on record in PubChem BioAssay (NCI).

This is part of a sample that, as a whole, favours compounds with a hit. Of some 83,000 tested, about 20% had one in any assay.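 Step 1: grow cells in 96-well plates. Step 2: add test compound at a single concentration. Step 3: incubate 48 h. Step 4: record percent growth.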 A number with no mark means an inactive call. Activity calls are given as the source filed them. The calls were made as follows: active = growth percent below 10; inactive = the rest.

Some test systems named below: DU-145 prostate; K-562 leukemia; MALME-3M melanoma; MDA-MB-231 breast; RXF 393 renal; SF-268 CNS; SF-295 CNS; SF-539 CNS; UACC-257 melanoma; M14 melanoma; HCT-15 colon; HT29 colon; SNB-75 CNS; SNB-19 CNS; U251 CNS; PC-3 prostate; SK-MEL-5 melanoma; UACC-62 melanoma; LOX IMVI melanoma; SK-MEL-28 melanoma.
What all share (assay): NCI-60 one-dose screen, 48 h (100 = growth as untreated, 0 = no growth, -100 = all killed)
Conditions in all cases: 10 µM unless noted

Consider `CC(=O)Oc1ccc(OC(C)=O)c2ccccc12`, for which the growth in the assay with DU-145 prostate was 116%; in the assay with K-562 leukemia, 49.6%; in the assay with MALME-3M melanoma, 107%; with MDA-MB-231 breast, -45.5% (active); in the assay with RXF 393 renal it was 87.1%; with SF-268 CNS, 87.5%. Also, the growth is 105% with SF-295 CNS; 99.9% with SF-539 CNS; 78.1% with UACC-257 melanoma; 105% in the assay with M14 melanoma; 99.1% with HCT-15 colon; 107% in the assay with HT29 colon. Also, the growth is 105% in the assay on SNB-75 CNS; 91.9% in the assay on SNB-19 CNS; 89% in the assay with U251 CNS; 54.8% in the assay with PC-3 prostate; 60.2% in the assay with SK-MEL-5 melanoma; 78% with UACC-62 melanoma. Besides, the growth with LOX IMVI melanoma was 81.2%; in the assay with SK-MEL-28 melanoma, 111%.
Turning to `N#Cc1c(-c2ccccc2)nc(SCc2nnc(-c3ccc(Cl)cc3)o2)[nH]c1=O`, the growth was 108% in the assay with DU-145 prostate; 84.1% in the assay with K-562 leukemia; 88.9% with MALME-3M melanoma; 103% with MDA-MB-231 breast; 106% in the assay with RXF 393 renal; 100% in the assay on SF-268 CNS. Also, the growth with SF-295 CNS is 89.5%; in the assay with SF-539 CNS, 104%; with UACC-257 melanoma, 94.7%; in the assay on M14 melanoma, 92.1%; in the assay on HCT-15 colon, 101%; with HT29 colon, 94.1%. The growth in the assay on SNB-75 CNS was 93.9%; in the assay with SNB-19 CNS, 100%; in the assay with U251 CNS, 81%; in the assay with PC-3 prostate, 61.5%; in the assay on SK-MEL-5 melanoma, 99.5%; in the assay with UACC-62 melanoma it was 98.5%. Further, the figures for the growth with LOX IMVI melanoma and with SK-MEL-28 melanoma were 94.1% and 110%, respectively.
With `CN(C)CCCNC(=O)c1cncnc1Nc1ccc(OCc2cccc(F)c2)c(Cl)c1`, the growth in the assay with DU-145 prostate was 23.4%; with K-562 leukemia, -57.7% (active); in the assay on MALME-3M melanoma it was -11.7% (active); in the assay on MDA-MB-231 breast, -43.4% (active); with RXF 393 renal, 20.5%; in the assay on SF-268 CNS it was 34.5%. Moreover, the growth in the assay on SF-295 CNS is 71.9%; in the assay on SF-539 CNS, -71.2% (active); in the assay with UACC-257 melanoma, -63.2% (active); with M14 melanoma, -71.4% (active); in the assay with HCT-15 colon, -37.6% (active); with HT29 colon it was -49.7% (active). Also, the growth was -18.2% (active) with SNB-75 CNS; 57.3% in the assay with SNB-19 CNS; -52.5% (active) in the assay on U251 CNS; 0.306% (active) in the assay with PC-3 prostate; 61.3% in the assay with SK-MEL-5 melanoma; -84.7% (active) in the assay with UACC-62 melanoma. In addition, the values for the growth in the assay on LOX IMVI melanoma and in the assay on SK-MEL-28 melanoma were -88.1% (active) and -86.1% (active), respectively.
Turning to `NS(=O)(=O)c1ccc(-c2cc(-c3nnc(SCC(=O)Nc4ccc(C(=O)/C=C/c5ccc(Cl)cc5)cc4)n3-c3ccccc3)c3ccccc3n2)cc1`, the growth is 95.7% with DU-145 prostate; 84.4% with K-562 leukemia; 101% with MALME-3M melanoma; 90.8% in the assay with MDA-MB-231 breast; 93% in the assay on RXF 393 renal; 74.8% in the assay on SF-268 CNS. Besides, the growth with SF-295 CNS was 101%; in the assay on SF-539 CNS it was 92.3%; in the assay on UACC-257 melanoma, 104%; in the assay with M14 melanoma, 97.7%; in the assay on HCT-15 colon it was 94.7%; with HT29 colon, 94.9%. Also, the growth is 54% in the assay on SNB-75 CNS; 86.8% in the assay on SNB-19 CNS; 81.1% in the assay on U251 CNS; 79.8% in the assay on PC-3 prostate; 92.8% with SK-MEL-5 melanoma; 71% in the assay on UACC-62 melanoma. Moreover, the growth was 88% in the assay with LOX IMVI melanoma and 97% in the assay on SK-MEL-28 melanoma.
For `COc1ccc(-c2nc3c(N)c(CO)cnc3s2)cc1`, the growth was 86.6% in the assay on DU-145 prostate; 97.2% with K-562 leukemia; 101% in the assay on MALME-3M melanoma; 94.4% in the assay on MDA-MB-231 breast; 74.7% in the assay with RXF 393 renal; 76.2% with SF-268 CNS. In addition, the growth in the assay with SF-295 CNS was 93.1%; in the assay with SF-539 CNS it was 89.7%; in the assay with UACC-257 melanoma it was 110%; in the assay on M14 melanoma it was 99.4%; in the assay with HCT-15 colon it was 93.8%; with HT29 colon, 97.7%. The growth was 82.9% in the assay on SNB-75 CNS; 97.2% with SNB-19 CNS; 88.6% with U251 CNS; 91.8% with PC-3 prostate; 82.7% in the assay on SK-MEL-5 melanoma; 92.7% with UACC-62 melanoma. The growth with LOX IMVI melanoma was 81.9%; with SK-MEL-28 melanoma, 98.5%.
Turning to `CN(C)c1ccc(-c2nc(-c3ccccc3)c(-c3ccccc3)[nH]2)cc1`, the growth was 102% with DU-145 prostate; 65.7% with K-562 leukemia; 107% in the assay with MALME-3M melanoma; 95.3% in the assay on MDA-MB-231 breast; 104% in the assay on RXF 393 renal; 112% with SF-268 CNS. Also, the growth was 88.6% in the assay with SF-295 CNS; 102% in the assay on SF-539 CNS; 110% with UACC-257 melanoma; 82.7% in the assay on M14 melanoma; 77.5% in the assay with HCT-15 colon; 58.9% with HT29 colon. Besides, the growth with SNB-75 CNS is 106%; with SNB-19 CNS it was 106%; with U251 CNS, 103%; with PC-3 prostate, 76.9%; with SK-MEL-5 melanoma it was 100%; in the assay with UACC-62 melanoma it was 97.7%. The growth with LOX IMVI melanoma is 88.7%; in the assay on SK-MEL-28 melanoma, 103%.
Take `C=C(C)[C@@H]1CC[C@]2(C(=O)N3CCN(C)CC3)CC[C@]3(C)[C@H](CC[C@@H]4[C@@]5(C)CC[C@H](OC(=O)c6ccccc6C(=O)O)C(C)(C)[C@@H]5CC[C@]43C)[C@@H]12`: the growth is 104% in the assay on DU-145 prostate; 102% in the assay on K-562 leukemia; 97.4% in the assay on MALME-3M melanoma; 96.9% in the assay on MDA-MB-231 breast; 111% in the assay with RXF 393 renal; 92.8% with SF-268 CNS. Besides, the growth in the assay with SF-295 CNS was 104%; in the assay with SF-539 CNS, 97.6%; in the assay with UACC-257 melanoma, 107%; with M14 melanoma, 99.3%; with HCT-15 colon, 103%; in the assay with HT29 colon, 109%. Also, the growth in the assay on SNB-75 CNS is 85.1%; in the assay with SNB-19 CNS it was 95.4%; in the assay on U251 CNS, 105%; in the assay on PC-3 prostate it was 91%; in the assay with SK-MEL-5 melanoma, 99.5%; in the assay on UACC-62 melanoma, 101%. For the same compound, the growth is 99.1% in the assay on LOX IMVI melanoma and 105% with SK-MEL-28 melanoma.
In the case of `CCN(CC)CCCN1C(=O)c2c(c(C)c3c(oc4ccc(O)cc43)c2C)C1=O`, the growth in the assay on DU-145 prostate is -58.8% (active); in the assay with K-562 leukemia it was 3.9% (active); with MALME-3M melanoma, 87%; in the assay on MDA-MB-231 breast, -80.9% (active); in the assay on RXF 393 renal, 61.3%; in the assay on SF-268 CNS, 66%. Besides, the growth in the assay with SF-295 CNS is 109%; in the assay on SF-539 CNS it was 1.71% (active); in the assay on UACC-257 melanoma, 102%; in the assay with M14 melanoma, 86.6%; with HCT-15 colon it was -77.5% (active); in the assay on HT29 colon it was -40.3% (active). For the same compound, the growth with SNB-75 CNS was 90.4%; in the assay with SNB-19 CNS, 77.4%; in the assay with U251 CNS, 47.3%; in the assay with PC-3 prostate it was 79.7%; with SK-MEL-5 melanoma it was 48.4%; in the assay with UACC-62 melanoma, 96%. Further, the growth was -95.8% (active) with LOX IMVI melanoma and 81.8% in the assay with SK-MEL-28 melanoma.
